{"source": "paper PMC4552634", "about": "“A New Set of Chemical Starting Points with Plasmodium falciparum Transmission-Blocking Potential for Antimalarial Drug Discovery” (PLoS ONE, 2015)", "note": "The campaign covered roughly 13,000 compounds. About 3,200 (25%) showed an effect of 50% or more. The list shows a part of the results.", "data": [{"tested_on": "P. falciparum stage V gametocytes", "set-up": "BacTiter-Glo ATP luminescence viability of purified stage V gametocytes in 384-well plates, per cent inhibition versus DMSO", "conditions": "48 h, 5 µM; inhibitor", "units": {"% Inhibition": "%"}, "values": [{"smiles": "COc1cc(C)nc2ccc(NC(=O)Nc3ccc([N+](=O)[O-])cc3C)cc12", "note": "[TCMDC-139395]", "% Inhibition": -13.54}, {"smiles": "Nc1nc(N)c2cc(C#Cc3ccc(-c4ccccc4)cc3)ccc2n1", "note": "[TCMDC-139006]", "% Inhibition": -7.862}, {"smiles": "Cc1nc(-c2ccncc2)sc1C(=O)Nc1ccc(Cl)cc1C(=O)Nc1ccc(Cl)cc1", "note": "[TCMDC-136515]", "% Inhibition": 3.625}, {"smiles": "c1cc2nc(CCCCCc3nc4ccc(C5=N[C@@H]6CCCC[C@@H]6N5)cc4[nH]3)[nH]c2cc1C1=N[C@@H]2CCCC[C@@H]2N1", "note": "[TCMDC-137237]", "% Inhibition": -19.86}, {"smiles": "CCn1cc(-c2cc(C(=O)Nc3ccc(OC)cc3C)c3ccccc3n2)c(C)n1", "note": "[TCMDC-124457]", "% Inhibition": 71.47}, {"smiles": "CCCc1cc2c3c(N)nc(N)nc3ccc2n1C(CC)CC", "note": "[TCMDC-137312]", "% Inhibition": 13.64}, {"smiles": "COc1ccc(Nc2ncc3c(-c4cccc(NC(=O)Cc5cccc(O)c5)c4)c[nH]c3n2)cc1OC", "note": "[TCMDC-135247]", "% Inhibition": -20.67}, {"smiles": "COc1ccc(C(=O)CCC(=O)N(Cc2ccc(-c3ccc(CNCCc4ccc(S(C)(=O)=O)cc4)cn3)cc2)Cc2ccc3c(c2)OCO3)cc1F", "note": "[TCMDC-141514]", "% Inhibition": 67.48}, {"smiles": "CN(C)CCN(Cc1ccccc1-c1ccc(CNCCc2ccccc2)cc1)C(=O)c1ccccc1", "note": "[TCMDC-140532]", "% Inhibition": 112.9}, {"smiles": "O=C(NC1CCC(CN2CCC(c3c[nH]c4ccccc34)CC2)CC1)c1cn(Cc2ccccc2)c2ccccc12", "note": "(centres unmarked) [TCMDC-139888]", "% Inhibition": 107.9}, {"smiles": "CC1CCCCN1S(=O)(=O)c1ccc(NC(=O)c2cc(-c3ccccc3O)n[nH]2)cc1", "note": "(stereo not drawn) [TCMDC-125855]", "% Inhibition": -44.79}, {"smiles": "O=C(N/C=N/c1cc([N+](=O)[O-])c(-c2ccncc2)n1-c1ccccc1)c1cccc(O)c1", "note": "[TCMDC-125648]", "% Inhibition": -19.59}, {"smiles": "COc1cc(C)cc(CN2CCC(Cc3ccccc3)CC2)c1O", "note": "[TCMDC-124540]", "% Inhibition": -75.55}, {"smiles": "NS(=O)(=O)c1cccc(-c2ccc3c(=O)[nH]cnc3c2)c1", "note": "[TCMDC-136756]", "% Inhibition": 63.64}, {"smiles": "CCN1CCC(N(Cc2ccc(-c3ccc(C(F)(F)F)cc3)cc2)C(=O)Cn2c(CCc3cccc(F)c3F)cc(=O)c3ccccc32)C1", "note": "(stereo not drawn) [TCMDC-141300]", "% Inhibition": 90.33}, {"smiles": "CNC(=O)CNC(=O)COc1cccc2ccccc12", "note": "[TCMDC-131646]", "% Inhibition": 8.257}, {"smiles": "O=C(Nc1nc2cc(S(=O)(=O)NCc3ccc(Cl)c(Cl)c3)ccc2n1CCCN1CCCC1)c1ccc(Cl)cc1", "note": "[TCMDC-141622]", "% Inhibition": 64.1}, {"smiles": "O=[N+]([O-])c1ccc(C=NNc2nc3ccccc3[nH]2)cc1", "note": "[TCMDC-124105]", "% Inhibition": -75.71}, {"smiles": "Cc1cccc2[nH]c(-c3cccc(-c4cccc(NC(=O)C5CC(=O)Nc6ccccc65)c4)c3)nc12", "note": "(stereo not drawn) [TCMDC-137097]", "% Inhibition": 79.84}, {"smiles": "Cc1cnc2cc3c(cc2c1N1CCN(C)CC1)NCC3", "note": "[TCMDC-140363]", "% Inhibition": -97.35}, {"smiles": "O=C(/C=C/c1ccc(Cl)c(Cl)c1)NCCCCCCN1CCCN(C(=O)Nc2ccc(F)c(Cl)c2)CC1", "note": "[TCMDC-135940]", "% Inhibition": 14.82}, {"smiles": "FC(F)(F)c1ccc(CNC2CCN(CC3CCCCC3)CC2)cc1", "note": "[TCMDC-141661]", "% Inhibition": -50.93}, {"smiles": "O=C(NCCN1CCCCC1)N1CCCN(c2ncnc3cc(-c4ccccc4)sc23)CC1", "note": "[TCMDC-134392]", "% Inhibition": 3.881}, {"smiles": "CCCCCCNC(=O)C1Cc2c([nH]c3ccccc23)C2(CCN(CCc3ccccc3)CC2)N1", "note": "(stereo not drawn) [TCMDC-141085]", "% Inhibition": -57.94}, {"smiles": "COc1ccc(S(=O)(=O)N2CCCc3ccc(Br)cc32)cc1N1CCN(C(=O)C(Cl)(Cl)Cl)CC1", "note": "[TCMDC-139339]", "% Inhibition": 22.46}, {"smiles": "Cc1nc2nc(N)nc(N)c2c(C)c1Cc1ccccc1Cl", "note": "[TCMDC-137668]", "% Inhibition": -12.71}, {"smiles": "CCc1cn2c3c(cc(C(=O)N[C@@H](Cc4ccccc4)[C@H](O)CNC(C)(C)c4cccc(OC)c4)cc13)N(C)S(=O)(=O)C2", "note": "[TCMDC-135393]", "% Inhibition": 41.96}, {"smiles": "Cc1nnc(NC(=O)c2cn(-c3ccccc3)nc2-c2ccccc2C)o1", "note": "[TCMDC-125040]", "% Inhibition": 22.18}, {"smiles": "Cc1cccc(Cl)c1Nc1nnc(-c2cccc(C(=O)NC[C@@H]3CC[C@H]4C[C@@H]3C4(C)C)c2)o1", "note": "[TCMDC-135040]", "% Inhibition": -14.01}, {"smiles": "C[C@@H](Nc1nc(NCc2ccccc2)c2sccc2n1)c1ccccc1", "note": "[TCMDC-136500]", "% Inhibition": -1.002}, {"smiles": "CCN(CC)CCN(Cc1ccc(-c2ccc(C(F)(F)F)cc2)cc1)C(=O)Cn1c(CCc2ccc(F)c(C#N)c2)nc(=O)c2ccccc21", "note": "[TCMDC-140957]", "% Inhibition": 85.6}, {"smiles": "O=C(Nc1ccc(Cl)c(Cl)c1)N(Cc1ccccc1Br)C1CCNCC1", "note": "[TCMDC-141401]", "% Inhibition": 32.46}, {"smiles": "COc1c(I)cc(Cc2cnc(N)nc2N)cc1I", "note": "[TCMDC-138050]", "% Inhibition": -8.492}, {"smiles": "COc1cncc(/C=C/c2cncc(C(=O)NCCc3ccc(Cl)cc3Cl)c2)c1", "note": "[TCMDC-134508]", "% Inhibition": -1.142}, {"smiles": "CN1CC=C(c2csc3ccc(NC(=O)Nc4ccc(-c5ccncc5)c(Cl)c4)cc23)CC1", "note": "[TCMDC-139226]", "% Inhibition": -3.853}, {"smiles": "COc1ccc(CNC2CCN(C)CC2)cc1-c1cccc(S(=O)(=O)NCc2ccccc2)c1", "note": "[TCMDC-132267]", "% Inhibition": 106.3}, {"smiles": "Cc1cc(NC2CCN(Cc3ccccc3)CC2)nc(NCCCCc2ccccc2)n1", "note": "[TCMDC-138304]", "% Inhibition": 79.92}, {"smiles": "Cc1cc(F)ccc1Oc1nc(Nc2ccc(N3CCOCC3)c(F)c2)nc2c1S(=O)(=O)CCC2", "note": "[TCMDC-135096]", "% Inhibition": 20}, {"smiles": "FC(F)(F)c1ccc(COc2cc(Cl)ccc2Cn2ccnc2)cc1", "note": "[TCMDC-137640]", "% Inhibition": -9.557}, {"smiles": "CC1(C)N=C(N)N=C(N)N1OCCCc1cc(Cl)c(Cl)cc1Cl", "note": "[TCMDC-131696]", "% Inhibition": 1.916}, {"smiles": "CCc1ccc(NC(=O)c2cccc(CN3CCCN(Cc4cccc(O)c4)CC3)c2)cc1", "note": "[TCMDC-135989]", "% Inhibition": -33.27}, {"smiles": "CC1(CCCCN2CC=C(c3c[nH]c4ccccc34)CC2)C(=O)Nc2ccccc21", "note": "(centres unmarked) [TCMDC-140717]", "% Inhibition": -30.41}, {"smiles": "COc1ccc(N2CCN(CCCNC(=O)c3ccc(NC(=O)c4cc(Cl)cc(Cl)c4)cc3)CC2)c(OC)c1", "note": "[TCMDC-138244]", "% Inhibition": -9.881}, {"smiles": "Cc1csc(-c2nonc2NC(=O)COc2ccccc2C(C)C)n1", "note": "[TCMDC-125014]", "% Inhibition": -9.384}, {"smiles": "C#CCN(Cc1cc2c(=O)[nH]c(N)nc2cc1C)c1ccc(C(=O)N[C@@H](CCC(=O)O)C(=O)O)cc1", "note": "[TCMDC-132041]", "% Inhibition": 1.845}, {"smiles": "Cc1cnc(CCNC(=O)c2cc(-c3ccc(Cl)cc3)cs2)[nH]1", "note": "[TCMDC-133804]", "% Inhibition": 0.312}, {"smiles": "Cc1ccccc1CCNC(=O)c1cnc(N2CCN(c3ccncc3)CC2)c(Cl)c1", "note": "[TCMDC-134598]", "% Inhibition": 14.18}, {"smiles": "N#Cc1c(-c2ccccc2)cn2c1[nH]c(=O)c1ccccc12", "note": "[TCMDC-124997]", "% Inhibition": 14.43}, {"smiles": "O=C(/C=C/c1ccc(Cl)c(Cl)c1)NCCCCCN1CCCN(C(=O)Nc2ccc(Cl)cc2)CC1", "note": "[TCMDC-135748]", "% Inhibition": -7.449}, {"smiles": "COC(=O)COc1cc(C(=O)NCCCCN2CCC(c3ccc4c(c3OC)CCCC4)CC2)ccc1-c1ccc(Cl)cc1", "note": "[TCMDC-134372]", "% Inhibition": 38.74}, {"smiles": "COc1cc(NC(=O)/C=C/c2cc(F)cc(F)c2F)cc(OCCN2CCCCC2)c1", "note": "[TCMDC-140932]", "% Inhibition": -50.87}, {"smiles": "O=C1C(c2ccccc2)=C(Nc2ccc(Cl)cc2)c2ccccc21", "note": "[TCMDC-125493]", "% Inhibition": 32.25}, {"smiles": "COc1ccc(CCNC(=O)c2cc3c(=O)n4cccc(C)c4nc3n(C)c2=N)cc1", "note": "[TCMDC-125129]", "% Inhibition": 30.65}, {"smiles": "FC(F)(F)c1ccc2[nH]c(-c3ccc(-c4cccc(CNCC5CCCO5)c4)cc3)nc2c1.O=C(O)C(F)(F)F", "note": "(stereo not drawn) [TCMDC-133095]", "% Inhibition": -18.46}, {"smiles": "CCCNCc1ccc(-c2ccc(CN(CCOC)C(=O)c3cnc(C)cn3)cc2)nc1", "note": "[TCMDC-141534]", "% Inhibition": 98.71}, {"smiles": "CN1CCC(NCc2cccc(-c3ccc(S(=O)(=O)NCCc4ccccn4)cc3)c2)CC1", "note": "[TCMDC-132214]", "% Inhibition": 81.33}, {"smiles": "COc1ccc(-c2cc(-c3ccc(S(C)(=O)=O)cc3)cnc2N)cn1", "note": "[TCMDC-133351]", "% Inhibition": 104.2}, {"smiles": "Cc1ccn2c(C(=O)N3CCN(c4cccc5c4nc(-c4ccoc4)n5Cc4ccccn4)CC3)c(C)nc2c1", "note": "[TCMDC-134556]", "% Inhibition": -25.5}, {"smiles": "COC(=O)/C=C/c1ccc(CC(C)NCC(O)c2cccc(Br)c2)cc1", "note": "(stereo not drawn) [TCMDC-131443]", "% Inhibition": 13.24}, {"smiles": "COc1ccccc1NC(=O)c1cc(C(=O)c2cc(Cl)ccc2O)cn(-c2ccccc2OC)c1=O", "note": "[TCMDC-124338]", "% Inhibition": 29.65}, {"smiles": "FC(F)(F)c1cccc(NC(=S)NN=Cc2ccccn2)c1", "note": "[TCMDC-123509]", "% Inhibition": 31.63}, {"smiles": "O=C(/C=C/c1ccc(Cl)c(Cl)c1)N1CCC(CN2CCC(c3c(Br)[nH]c4ccccc34)CC2)CC1", "note": "[TCMDC-140652]", "% Inhibition": -44.15}, {"smiles": "O=C(NC1CCC(CN2CCC(c3c[nH]c4ccccc34)CC2)CC1)c1cc2ccccc2o1", "note": "(stereo not drawn) [TCMDC-139764]", "% Inhibition": 94.95}, {"smiles": "COc1ccc(NC(=O)c2csc(-c3cc(NC(=O)c4ccnc(N5CCCC5)c4)ccc3C)c2)cc1N1CCN(C)CC1", "note": "[TCMDC-136374]", "% Inhibition": 23.12}, {"smiles": "Cc1ccc(CNC(=O)[C@H](CCCN)Nc2nc(Nc3ccccc3)ncc2C)cc1", "note": "[TCMDC-134947]", "% Inhibition": 27.45}, {"smiles": "CNC(=O)C1Cc2c([nH]c3ccc(Cl)cc23)C2(CCN(CCc3ccccc3)CC2)N1", "note": "(stereo not drawn) [TCMDC-141285]", "% Inhibition": -33.98}, {"smiles": "COc1cc(NC(=O)/C=C/c2ccccc2OC(F)(F)F)cc(OCCN2CCC(O)(c3ccccc3)CC2)c1", "note": "[TCMDC-140935]", "% Inhibition": -5.416}, {"smiles": "CCCN(C(=O)c1ccccc1C)c1nnc(-c2cccc(C)c2)s1", "note": "[TCMDC-124387]", "% Inhibition": 20.16}, {"smiles": "O=C(Nc1ccc(-c2nc3ccccc3[nH]2)cc1)c1ccc([N+](=O)[O-])s1", "note": "[TCMDC-123726]", "% Inhibition": 9.602}, {"smiles": "O=C(/C=C/c1cccs1)NC1CCC(CN2CCC(c3c[nH]c4ccccc34)CC2)CC1", "note": "(centres unmarked) [TCMDC-139759]", "% Inhibition": 42.82}, {"smiles": "CCn1c(Cc2ccccc2)nnc1Sc1ccc([N+](=O)[O-])c(C#N)c1", "note": "[TCMDC-135236]", "% Inhibition": 79.04}]}]}
